39 molecules from ChEMBL document CHEMBL3433997, “St. Jude Leishmania screening dataset” (2016) can be followed below.

This assay addresses Glucose transporter (Leishmania mexicana) (UniProt O61059). Description: ST_JUDE_LEISH: Cytotoxicity at 2uM final concentration against transgenic Leishmania Mexicana promastigotes LmGT2 that are glucose transport deficient and complemented with the L. Mexicana glucose transporter 2. Activity is measured by DNA content using SYBR green in vitro. The assay is classed as functional.
Take `O=c1cc(NCCCNCc2cccc(OC(F)(F)C(F)F)c2)[nH]c2ccccc12`: the inhibition is 5.78%. Regarding `Cc1ccc(CN2CCCN(Cc3cccc(NC(=O)c4cc5ccccc5s4)c3)CC2)cc1`, the inhibition was -2.83%. For `Cc1cc(C2CCN(CCCCNC(=O)c3ccc(-c4ccc(C(F)(F)F)cc4)cc3)CC2)c(C)cc1OCC#N` the value was -0.09%.

For the molecule `FC(F)(F)c1cccc(CNCCCCCNCc2ccc(Cl)cc2)c1`, the inhibition was -0.19%. For `CCCN(CCC)C(=O)c1cc(C(=O)N[C@@H](Cc2ccccc2)[C@H](O)CNC2CC2)cc(N2CCCCS2(=O)=O)c1` the value was 1.62%; for `Cc1cccc2nc(-c3cccc(-c4ccc(NC(=O)C(C)(C)c5ccccn5)cc4)c3)[nH]c12`, 2.94%; for `Cc1ccc2[nH]c3ccccc3c(=O)c2c1`, 1.77%. For the molecule `CCCNC[C@@H](O)[C@H](Cc1ccccc1)NC(=O)c1cc(NCC)cc(N2CCCCS2(=O)=O)c1`, the inhibition was determined as 2.85%. The result for `CC(C)(CNCc1ccc(Cl)c(Cl)c1)c1nc(-c2ccc(Cl)c(O)c2)c(-c2ccncc2)[nH]1` reads 4.37%. In the case of `O=C(OCc1ccccc1)N1CCc2c([nH]c3ccccc23)C1CCC(F)(F)F` (centres undefined), the inhibition was 0.12%. The result for `Cc1cc(NC(=O)Nc2cccc(Cl)c2Cl)c2ccccc2n1` reads 2.66%; that for `COc1ccc2nccc(N3C[C@H]4C[C@@H]3CN4CCNCc3ccc4c(n3)NC(=O)CS4)c2n1`, -1.32%; that for `COc1cc(CNc2ccc(N3CCCC3)cc2)cc(Cl)c1OC`, 1.78%. The result for `Cc1ccccc1C1CCN(C2CCC(NC(=O)c3cc(-c4ccccc4)oc3C)CC2)CC1` (centres undefined) reads -1.44%; that for `COc1cccc(CN(C(=O)Nc2ccccc2F)[C@H]2C[C@H]3C(=O)Nc4cc(F)ccc4C(=O)N3C2)c1`, 5.37%. The result for `CC(=O)c1sc2ccccc2c1O` reads 1.24%. On to `O=S1(=O)NCc2ccc(Nc3nccc(Nc4ccc5c(cnn5Cc5ccccc5)c4)n3)cc21`, for which the inhibition was -1.65%. The result for `OC(CNc1ccnc(Nc2cccc(OCCCN3CCOCC3)c2)n1)c1ccccc1` (centres undefined) reads -0.96%. For `CCC(C)(C)c1ccc(Oc2ccc(NC(=O)Nc3ccc(Cl)c(Cl)c3)cc2)cc1` the value was 1.26%.

On to `CC1(C)NC(N)=NC(=N)N1OCc1ccc2ccccc2c1CON1C(=N)N=C(N)NC1(C)C`, for which the inhibition was 3.06%. For `CN(C)CCNC(=O)c1ccc2c(c1)ncn2-c1cc(OCc2ccccc2C(F)(F)F)c(C(N)=O)s1.CN(C)CCNC(=O)c1ccc2ncn(-c3cc(OCc4ccccc4C(F)(F)F)c(C(N)=O)s3)c2c1` the value was 1.86%; for `COc1ccc(NC(=O)Nc2ccc(-c3ccncc3)c(C(F)(F)F)c2)cc1N1CCN(C)CC1`, 9.27%; for `CCn1c(SCc2ccccc2)nc2c1c(=O)[nH]c(=O)n2C`, -1.06%. For `COc1ccc(Nc2nc(NCc3cccnc3)cc(-c3ccc(OC)cc3)n2)cc1` the value was -0.82%; for `Cc1cc(N[C@@H](Cc2ccccc2)C(=O)NCCOc2ccccc2)nc(NCCc2ccccn2)n1`, 3.94%.

Take `CC(C)(C)c1cc(C(=O)N2CCN(c3ncnc4ccsc34)CC2)n(Cc2ccccc2)n1`: the inhibition turned out to be 2.2%. The result for `Cc1nnsc1C(=O)Nc1ccc(-c2cccc(-c3nc4cccc(C)c4[nH]3)c2)cc1` reads 5.18%. For `O=C1OC2(CN1CC1CCN(Cc3ccc(O)cc3Cl)C1)c1ccccc1-c1ccccc12` (centres undefined) the value was 2.67%; for `CCOc1ccc(C(=O)Nc2cc(Br)c3c(c2)CNCC3)cc1C#N`, 5.78%. For `Cc1cc(CN2CCC(N3CC(c4ccccc4)(c4ccccc4)OCC3=O)C2)ccc1O` (centres undefined) the value was -3.65%; for `CCCCCc1cc(OC(C)=O)c2c(c1)OC(C)(C)C=C2C1=CCN(Cc2ccccc2)CC1`, -1.92%; for `O=S(=O)(NCCN1CCCC1)c1ccc(-c2ccc(CNCc3ccsc3)cc2)s1`, 4.76%. Consider `COc1ccc2c(C)cc(NCCCN(C)C)nc2c1`, for which the inhibition was -1.1%. For `CO/C(=C\C=C\c1cc2cc(Cl)c(Cl)cc2[nH]1)C(=O)NCCCN1CCCC[C@H]1C` the value was 1.43%; for `Cc1cccc2nc(-c3ccc(-c4ccc(CN5CCCCC5CO)cc4)cc3)[nH]c12` (centres undefined), 19.5%. For `N=C1NC(c2ccccc2)(c2ccccc2)C(=O)N1CC=Cc1ccccc1` the value was 4.83%; for `CC(O)C1CCCCN1C(=O)c1ccc(-c2ccc(-c3nc4ccccc4[nH]3)s2)cc1` (centres undefined), -1.69%. For `COc1cc2c(cc1CCNCCCCNCCc1cc3c(cc1OC)CCCC3)CCCC2` the value was 106%. Take `COc1ccc(CNC2Cc3ccccc3C2)cc1-c1ccc(S(=O)(=O)NCCN2CCCC2)c(F)c1`: the inhibition is 6.14%.

As usually defined, the inhibition is the drop in the measured response relative to a control, in per cent.
